Data: PubChem BioAssay AID449762 (Southern Research Specialized Biocontainment Screening …, 2010)
The campaign covered roughly 330,000 compounds. About 1,900 (0.58%) were called active. About 4% were inconclusive and are not listed. Rule as the data show it: inconclusive = inhibition above about 70% without an active follow-up result; inactive = below that. A selection follows. Potency and affinity values are given separately.

Assay: M. tuberculosis growth inhibition, HTS (AID 449762);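 also: bacterial growth assessed after seven days of incubation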
Details: M. tuberculosis H37Rv growth inhibition, 7H9 media; at 25 µM; hits give high values

SMILES	inhibition
Cc1ccc(/C=N/n2c(COc3ccccc3)n[nH]c2=S)cc1	6.13% (inactive)
O=C(COC(=O)CCc1c[nH]c2ccccc12)Nc1ccc([N+](=O)[O-])cc1	2.33% (inactive)
Cc1ccc(NC(=O)COC(=O)Cc2c[nH]c3ccccc23)cc1C	-4.13% (inactive)
COc1cc(/C=C/C(=O)OCC(=O)NCCC2=CCCCC2)cc(OC)c1OC	2.02% (inactive)
Cc1cccc(NS(=O)(=O)c2ccc(C(=O)N3CCCC3)cc2)c1C	-8.71% (inactive)
Cc1ccccc1NS(=O)(=O)c1ccc(C(=O)N2CCN(c3ccccc3O)CC2)cc1	4.31% (inactive)
OC(COCc1ccc(Cl)cc1)CN1CCCCC1 (stereo not drawn)	1.29% (inactive)
C=CCNC(=O)/C(C#N)=C\c1cc(Cl)c(OCC)c(OC)c1	7.41% (inactive)
COc1cccc(CN(C)C(=O)CSCC(=O)Nc2cccc(C)c2)c1OC	-5.41% (inactive)
CC(C)C(=O)N=c1sc2cc(F)cc(F)c2n1C	-9.4% (inactive)
O=C(NCC1CC1)c1ccc(Nc2nc3ccc(Br)cc3[nH]2)cc1	-0.43% (inactive)
O=C(NCc1cccs1)c1cccc(Nc2nc3ccc(Br)cc3[nH]2)c1	-11% (inactive)
CC(=O)Oc1ccc(-c2cccc(C(=O)NCCO)c2)cc1	-0.93% (inactive)
O=S(=O)(NC1CCCCC1Nc1ccccc1)c1ccccc1 (stereo not drawn)	-7.27% (inactive)
O=C(CN(c1ccc(F)cc1)S(=O)(=O)c1ccc2c(c1)OCCO2)N1CCOCC1	1.58% (inactive)
CCCCCC(=O)NCc1c(C(F)(F)F)nn(C)c1N1CCOCC1	-1.96% (inactive)
O=C(C[N+]12CCN(CC1)CC2)NCCc1ccc(Cl)cc1Cl	-3.14% (inactive)
O=C(CN1CCNC(=O)C1)NCCc1ccc(Cl)cc1Cl	-0.1% (inactive)
COc1ccc(OC)c(NC(=O)c2cccnc2Sc2cc(C)ccc2C)c1	8.29% (inactive)
Cc1ccc(S(=O)(=O)n2ccc3c(OCCOCCSCC(NC(=O)OC(C)(C)C)C(=O)O)cccc32)cc1 (stereo not drawn)	0.6% (inactive)
CC(C)(C)c1ccccc1OCCOCCNCc1ccccc1	2.6% (inactive)
O=C(CSc1nc2ccccc2[nH]1)Nc1ccc2[nH]c(=O)[nH]c2c1	8.79% (inactive)
CC(=O)Nc1ccc(NC(=O)CSc2ncnc3sc(C)c(C)c23)cc1	-0.3% (inactive)
CNc1nc(-c2ccc3c(c2)CCN3C(=O)c2ccccc2F)c(C)s1	9.7% (inactive)

SMILES	inhibition
O=C1/C(=C/c2ccccn2)SC(=S)N1NS(=O)(=O)c1ccccc1	5.72% (inactive)
CCC(=O)NCCCCCCCCCNC(=O)CC	-4.93% (inactive)
CCC(=O)NCCCCCCNC(=O)CC	0.18% (inactive)
C=CCn1c(SCC(=O)Nc2ccccc2F)nnc1C(C)NC(=O)c1ccccc1F (stereo not drawn)	-12.4% (inactive)
Cc1ccc(-c2c(C)n([O-])c3c([n+]2=O)CCCCC3)cc1	-3.38% (inactive)
CC(C)C[C@H](NC(=O)OC(C)(C)C)c1nnc(SCc2ccccc2)o1	-3.57% (inactive)
CCCCSc1nnc([C@H](CC(C)C)NC(=O)OC(C)(C)C)o1	-2.58% (inactive)
COc1ccc(C)cc1S(=O)(=O)NCc1cccs1	1.39% (inactive)
O=C(NCCc1ccc(Cl)cc1)c1ccc(OCC2CCCO2)cc1 (stereo not drawn)	5.17% (inactive)
O=C(NC1CCCCC1)N1CCN(Cc2nc3ccccc3c(=O)[nH]2)CC1	-4.69% (inactive)
CC(=O)Nc1ccc(NC(=S)NC(=O)C2CCCC2)cc1	-8.34% (inactive)
COc1ccc(NC(=S)NC(=O)C2CCC2)cc1	-0.22% (inactive)
Cn1nc(C(F)(F)F)c(C(=O)Nc2ccc(F)cc2F)c1Sc1ccc(Cl)cc1	-9.99% (inactive)
COc1ccc(-c2ccc3oc(-c4ccsc4)cc(=O)c3c2)cc1F	-0.47% (inactive)
COc1cc(-c2ccc3oc(-c4ccsc4)cc3c2)cc(OC)c1OC	0.64% (inactive)
O=C1c2ccccc2C(=O)N1CCc1csc(-c2cccc(F)c2)n1	3.85% (inactive)
COC(=O)CC1C(=O)NCCN1C(=O)c1ccccc1 (stereo not drawn)	-6.14% (inactive)
Brc1cccc2sc(N3CCCC3)nc12	6.95% (inactive)
Brc1ccc2nc(N3CCN(c4ccccc4)CC3)sc2c1	-4.96% (inactive)
COc1ccc(C(=O)Nc2ccccc2C(=O)NCCN2CCOCC2)cc1OC	4.9% (inactive)
O=C(COC(=O)c1ccc2c(c1)OCCO2)Nc1cccc(S(=O)(=O)N2CCOCC2)c1	9.61% (inactive)
COCCNC(=S)N/N=C(\C)c1ccccc1OC	-6.36% (inactive)
COc1ccccc1C(=O)NCc1ccccc1	10.8% (inactive)
C/C(=N\NC(=S)NCc1ccccc1)c1ccc(Br)cc1	6.33% (inactive)

SMILES	inhibition
COc1ccccc1C(=O)NNC(=O)CCC(=O)NCc1ccccc1	-3.02% (inactive)
CSc1ccccc1NC(=O)Nc1cccc(F)c1	1.3% (inactive)
CC(C)(C)N(Cc1ccccc1)C(=O)COC(=O)CNC(=O)c1ccco1	5.79% (inactive)
CC(C)C(NC(=O)c1cccs1)C(=O)NC1=NCCS1 (stereo not drawn)	-3.72% (inactive)
COc1cc(OC)cc(C(=O)N[C@H](C(=O)Nc2nc3ccc(S(C)(=O)=O)cc3s2)C(C)C)c1	10.5% (inactive)
CCOC(=O)c1csc(NC(=O)c2cc(=O)c3ccccc3o2)n1	-0.69% (inactive)
CCOC(=O)c1sc(NC(=O)c2cc3ccccc3o2)nc1C	3.64% (inactive)
COc1cccc(/C=N/Nc2nc(N3CCCC3)nc(N3CCCC3)n2)c1O	3.67% (inactive)
COc1cc(/C=N/Nc2nc(Nc3ccccc3)nc(-n3nc(C)cc3C)n2)cc(OC)c1OC	10.6% (inactive)
COc1ccc(NC(=S)N2CCC(N(C)CCN3CCOCC3)CC2)cc1	2.62% (inactive)
COc1ccccc1C(=O)NCCC(=O)N1CCN(c2ccccc2O)CC1	1.15% (inactive)
COc1ccc(-c2csc3nc(-c4ccccc4F)oc(=O)c23)cc1	-1.39% (inactive)
COc1ccc(-c2csc3ncnc(N4CCN(c5ccccc5Cl)CC4)c23)cc1	50.3% (inactive)
CCOc1ccccc1N1CCN(c2ncnc3scc(-c4ccc(OC)cc4)c23)CC1	-0.51% (inactive)
COc1ccc(-c2nc3scc(-c4ccc(OC)c(OC)c4)c3c(=O)o2)cc1	11.9% (inactive)
CCN(CC)c1ccc(C2C(C(C)=O)C(=O)CC(C)(O)C2C(C)=O)cc1 (stereo not drawn)	-4.35% (inactive)
C1CN(c2nc3nonc3nc2N2C[C@H]3CC[C@H]2C3)CCS1	-11% (inactive)
CCNC(=S)N(CCc1c(C)[nH]c2ccccc12)Cc1cccnc1	-3.56% (inactive)
CN1CCN(C(=O)CCN2C(=O)/C(=C\c3ccccc3F)SC2=S)CC1	-5.52% (inactive)
COc1ccc(-c2c(C#Cc3ccsc3)c3cc(Br)ccc3n2C)cc1	8.44% (inactive)
COc1ccc(C#Cc2c(-c3ccccc3)n(C)c3ccccc23)cc1	6.76% (inactive)
COc1cc(CNCCO)cc(Cl)c1OCc1ccccc1Cl	1.99% (inactive)
COc1cc(CNCc2ccccc2)cc(Cl)c1OC	-0.38% (inactive)
CCN(C(=O)c1cnc2scc(C)n2c1=O)c1ccccc1C	-2.4% (inactive)

SMILES	inhibition
COc1ccc(NC(=O)CC(Cc2ccc(Cl)cc2)C(=O)O)cc1 (stereo not drawn)	1.62% (inactive)
Cc1cccc(C)c1NC(=O)CN(C)C(=O)c1ccccc1Cc1ccccc1	2.81% (inactive)
Cc1cc(C)n2nc(SCC(=O)NC(=O)c3ccccc3Cl)nc2n1	1.71% (inactive)
CC(C)(C)c1nn(-c2ccccc2)c2[nH]c(=O)c(CNc3ccc4c(c3)OCCO4)cc12	52.8% (inactive)
Cc1nn(-c2ccccc2)c2[nH]c(=O)c(CNCc3ccc4c(c3)OCO4)cc12	-4.36% (inactive)
Cc1ccccc1NC(=O)C1CCN(S(=O)(=O)c2cccc3nonc23)CC1	4.17% (inactive)
CCC[C@@H]1C[C@@H](C(=O)N[C@H]([C@@H](C)O)[C@H]2O[C@H](SC)[C@H](O)[C@@H](O)C2O)N(C)C1 (stereo partly drawn)	59.1% (inactive)
Cc1ccc(NC(=O)[C@@H](CC(C)C)NC(=O)[C@@H]2Cc3ccccc3CN2)cc1	2.07% (inactive)
CCOC(=O)C(C)Sc1ccc2nnc(CCNS(=O)(=O)c3ccc(C)cc3)n2n1 (stereo not drawn)	1.94% (inactive)
Cc1cc(C(F)(F)F)cc(NNC(=O)NC(=O)c2ccccc2Cl)n1	10.6% (inactive)
COC(CNS(=O)(=O)c1ccc(S(=O)(=O)NC2CC2)cc1)OC	1.93% (inactive)
Cc1ccc(S(=O)(=O)NNC(=O)Nc2ccc(Cl)cc2)cc1	0.2% (inactive)
COc1cc(SC)ccc1C(=O)NCCOc1ccc(Cl)cc1	64.9% (inactive)
O=C(Nc1ccc(N2CCN(C(=O)c3ccco3)CC2)cc1)c1ccccc1	2.03% (inactive)
O=C(Nc1ccc(N2CCN(C(=O)c3ccco3)CC2)cc1)c1ccco1	-1.95% (inactive)
NC(=O)CC(NC(=O)Cc1ccc(Br)cc1)c1ccc(NCc2ccccn2)c([N+](=O)[O-])c1 (stereo not drawn)	3.35% (inactive)
O=C(CN1C(=O)S/C(=C/c2cc(Br)cs2)C1=O)N1CCOCC1	5.49% (inactive)
COCCNC(=O)c1ccccc1NC(=O)CCSc1ccccc1	-2.26% (inactive)
CCC1CCCCN1Cc1nc2c(c(=O)n(C)c(=O)n2C)n1CCC(C)C (stereo not drawn)	-0.27% (inactive)
Cc1cccc(-c2oc3ccccc3c2-c2ccc3c(c2)OCO3)c1	52.4% (inactive)
COc1ccc(-c2c(-c3cccc(C)c3)oc3ccc(-c4ccc5c(c4)OCO5)cc23)cn1	-1.67% (inactive)
